According to PubChem BioAssay (NCATS):
Where “and” joins values, the source holds several entries; their conditions need not be identical. Equal entries are not always repeated. Results filed as inconclusive are left out. Calls of active or inactive are those of the source. Unless noted, calls come from the whole dose curve; as a rule, active = well fitted curve in the direction sought with a large enough effect; inconclusive = small, poorly fitted or top-dose-only effect, or another doubt; inactive = no such curve, though single readings can be large; an effect the other way counts as inactive or inconclusive.

Key:
[1] = molecular target: Cytochrome P450 3A4 (Homo sapiens) (UniProt P08684); assay: qHTS Assay for Inhibitors and Substrates of Cytochrome P450 3A4 (AID 884); note: series mostly up to about 57 µM; % is set by controls: 0 for no effect and ±100 for the full control effect; nearly all actives have a fitted effect of over 50% in size
Chain of Cytochrome P450 3A4 (Homo sapiens) (P08684 whole entry, looked up): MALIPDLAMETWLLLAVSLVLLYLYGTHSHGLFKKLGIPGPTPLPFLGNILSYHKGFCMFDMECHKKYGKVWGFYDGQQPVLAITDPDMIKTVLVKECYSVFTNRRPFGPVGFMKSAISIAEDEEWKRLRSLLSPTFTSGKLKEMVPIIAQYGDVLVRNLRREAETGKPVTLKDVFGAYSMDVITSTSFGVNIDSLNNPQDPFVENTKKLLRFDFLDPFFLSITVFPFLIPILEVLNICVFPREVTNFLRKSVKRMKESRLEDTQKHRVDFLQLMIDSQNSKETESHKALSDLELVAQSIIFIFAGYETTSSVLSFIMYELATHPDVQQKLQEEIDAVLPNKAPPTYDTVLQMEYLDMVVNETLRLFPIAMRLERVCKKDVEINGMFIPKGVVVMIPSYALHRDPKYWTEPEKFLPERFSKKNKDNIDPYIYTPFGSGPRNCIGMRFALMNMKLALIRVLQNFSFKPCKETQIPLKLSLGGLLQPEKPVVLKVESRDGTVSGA
Summary of the method: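 Luminescent readout of luciferin produced by CYP3A4 (20 nM) dealkylation of Luciferin-PPXE, 25 uM (its KM). NADPH-driven reaction ran 60 min at RT after 10 min compound preincubation; data scaled to 57 uM ketoconazole as 100% inhibition.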

[2] = Cell Viability - LYMP2-001 (AID 921);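 note: series mostly up to about 92 µM; 0% = DMSO only and full inhibition = tetraoctylammonium bromide control wells; nearly all actives have a fitted effect of over 70% in size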
Summary of the method: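 Steps: seed 2500 lymphoblastoid cells/well; 5 hr, 37 C; add compound; 24 hr, 37 C; CellTiter-Glo reagent, 30 min room temperature; read luminescence. Concentration-response modeled by Hill equation for AC50.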

[3] = MultiTox-Fluor Cytotoxicity Assay - LYMP1-001 - Live Cells (AID 947);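 note: 0% = DMSO only and full inhibition = tetraoctylammonium bromide control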
[4] = Cell Viability - LYMP2-010 (AID 981);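 note: cells exposed to compound for 24 hours at 37 °C; % is set by controls: 0 for no effect and ±100 for the full control effect; nearly all actives have a fitted effect of over 55% in size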
Summary of the method: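 qHTS cytotoxicity, 1536-well: 2500 cells/well, 5 hr settle, 24 hr compound at 37 C, CellTiter-Glo 30 min RT, luminescence read. Decrease in ATP = toxicity; AC50 via standard Hill equation. Positive control tetraoctylammonium bromide.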

[5] = Cell Viability - LYMP2-012 (AID 982);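 note: cellular ATP by luciferase luminescence where a drop means cytotoxicity; cells exposed to compound for one day before reading; 0% = DMSO only and full loss = 92 µM tetraoctylammonium bromide; nearly all actives have a fitted effect of over 55% in size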
[6] = Cell Viability - LYMP2-016 (AID 984);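 note: cells exposed to compound for 24 hours at 37 °C; % is set by controls: 0 for no effect and ±100 for the full control effect; nearly all actives have a fitted effect of over 55% in size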
Summary of the method: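 Cells were seeded at 2500 per well and rested 5 hr before a 24 hr compound exposure at 37 C. Viability was then gauged as cellular ATP by luciferase luminescence, with AC50 values fitted to the Hill equation.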

[7] = Cell Viability - LYMP2-024 (AID 988);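 note: plate controls were DMSO only for no effect and 92 µM tetraoctylammonium bromide for full effect; nearly all actives have a fitted effect of over 60% in size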
Summary of the method: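 ATP-based luminescence (CellTiter-Glo, 30 min RT) after 24 h compound exposure at 37 C of 2500 lymphoblastoid cells/well; decrease in ATP taken as cytotoxicity. qHTS concentration-response fitted to standard Hill equation for AC50.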

[8] = molecular target: Estrogen receptor (Homo sapiens) (UniProt P03372); assay: qHTS assay for small molecule antagonists of estrogen receptor alpha signaling (AID 588513; active = well fitted curve in the direction sought with a large enough effect in the signal ratio, with a control signal flat, not every such curve was filed as active; the % refers to the signal ratio; note: % is set by controls: 0 for no effect and ±100 for the full control effect)
Chain of Estrogen receptor (Homo sapiens) (P03372 whole entry, looked up): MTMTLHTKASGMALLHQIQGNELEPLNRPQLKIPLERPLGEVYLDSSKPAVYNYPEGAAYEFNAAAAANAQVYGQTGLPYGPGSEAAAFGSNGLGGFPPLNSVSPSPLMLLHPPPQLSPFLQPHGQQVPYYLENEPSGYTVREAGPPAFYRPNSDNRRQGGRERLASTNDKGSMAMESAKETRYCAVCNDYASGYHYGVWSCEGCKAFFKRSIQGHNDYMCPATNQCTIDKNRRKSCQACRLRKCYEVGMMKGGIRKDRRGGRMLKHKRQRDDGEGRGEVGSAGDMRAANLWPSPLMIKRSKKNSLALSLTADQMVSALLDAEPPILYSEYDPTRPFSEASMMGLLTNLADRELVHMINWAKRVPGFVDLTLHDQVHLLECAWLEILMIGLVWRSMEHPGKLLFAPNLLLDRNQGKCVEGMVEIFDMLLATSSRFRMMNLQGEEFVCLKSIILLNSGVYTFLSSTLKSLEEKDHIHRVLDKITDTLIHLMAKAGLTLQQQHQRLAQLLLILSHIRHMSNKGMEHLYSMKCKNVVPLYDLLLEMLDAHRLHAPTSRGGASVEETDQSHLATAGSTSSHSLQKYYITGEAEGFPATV
Summary of the method: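 Fluorescence from CCF4 substrate after 2 h at room temperature gave reporter activity; cells had been exposed to compound and 0.5nM 17-beta-estradiol for 18 h at 37 C. Hill-equation fitting yielded IC50 and maximal response.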

[9] = molecular target: Estrogen receptor (Homo sapiens) (UniProt P03372); assay: qHTS assay for small molecule agonists of estrogen receptor alpha signaling (AID 588514; calls by dose curve;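 note: 0% = vehicle only and 100% = reference agonist; nearly all actives have a fitted effect of over 70% in size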)
Summary of the method: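 Read-out: CCF4 fluorescence from a beta-lactamase reporter in ER-alpha-UAS-bla HEK 293 cells after 18 hrs of compound exposure at 37 C. Normalized to 20 nM 17-beta-estradiol (100%) and DMSO (0%).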

[10] = molecular target: Glucocorticoid receptor (Homo sapiens) (UniProt P04150); assay: qHTS assay for small molecule agonists of glucocorticoid receptor signaling (AID 588532; active = well fitted curve in the direction sought with a large enough effect in the signal ratio, with a control signal flat; the % refers to the signal ratio;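 note: 100% = dexamethasone at 0.1 µM and 0% = DMSO only wells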); conditions: HeLa MMTV-bla, beta-lactamase ratio, agonist, 18 h; active compounds read high; percent of dexamethasone control, DMSO zero
Chain of Glucocorticoid receptor (Homo sapiens) (P04150 whole entry, looked up): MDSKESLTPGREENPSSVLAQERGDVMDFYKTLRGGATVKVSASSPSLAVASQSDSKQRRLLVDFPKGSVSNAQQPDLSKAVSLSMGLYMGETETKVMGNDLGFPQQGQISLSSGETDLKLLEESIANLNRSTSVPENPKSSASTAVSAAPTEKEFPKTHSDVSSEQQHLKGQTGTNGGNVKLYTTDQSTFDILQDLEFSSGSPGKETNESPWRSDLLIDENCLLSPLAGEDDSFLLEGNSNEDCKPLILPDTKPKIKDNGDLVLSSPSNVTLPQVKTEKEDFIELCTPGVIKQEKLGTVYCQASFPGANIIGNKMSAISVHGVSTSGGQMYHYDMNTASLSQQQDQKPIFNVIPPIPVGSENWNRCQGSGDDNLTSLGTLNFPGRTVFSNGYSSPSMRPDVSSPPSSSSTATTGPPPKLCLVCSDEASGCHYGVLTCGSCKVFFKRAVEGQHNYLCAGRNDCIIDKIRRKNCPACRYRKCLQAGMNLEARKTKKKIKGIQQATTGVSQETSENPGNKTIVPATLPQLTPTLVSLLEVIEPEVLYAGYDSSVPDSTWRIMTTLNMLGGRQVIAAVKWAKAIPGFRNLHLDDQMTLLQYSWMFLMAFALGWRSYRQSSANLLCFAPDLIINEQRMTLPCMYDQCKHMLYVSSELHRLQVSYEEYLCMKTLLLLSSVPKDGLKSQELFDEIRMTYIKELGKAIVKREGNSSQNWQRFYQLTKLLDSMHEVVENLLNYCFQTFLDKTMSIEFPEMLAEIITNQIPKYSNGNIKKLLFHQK
Summary of the method: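 MMTV-bla HeLa beta-lactamase reporter cells in 1% charcoal/dextran FBS medium, compounds up to 92 uM for 18 h at 37 C, CCF4 readout; normalized to 0.1 uM dexamethasone (100%), EC50 and efficacy from Hill fits.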

[11] = molecular target: Glucocorticoid receptor (Homo sapiens) (UniProt P04150); assay: qHTS assay for small molecule antagonists of glucocorticoid receptor signaling (AID 588533; active = well fitted inhibition curve with a large enough effect in the signal ratio, with a control signal flat, not every such curve was filed as active; the % refers to the signal ratio;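 note: cells stimulated with 2 nM dexamethasone as agonist; % is set by controls: 0 for no effect and ±100 for the full control effect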)
Summary of the method: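 Antagonist-mode qHTS: compound titrations added to GRE-bla HeLa cells, then dexamethasone 2 nM final; 18 h, 37 C. CCF4 FRET fluorescence normalized to dexamethasone and DMSO; IC50 from Hill fit.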

[12] = molecular target: Peroxisome proliferator-activated receptor gamma (Homo sapiens) (UniProt P37231); assay: qHTS assay for small molecule agonists of peroxisome proliferator-activated receptor gamma signaling (AID 588536; active = well fitted curve in the direction sought with a large enough effect in the signal ratio, with a control signal flat, not every such curve was filed as active; the % refers to the signal ratio;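 note: 0% = DMSO basal wells and 100% = rosiglitazone at 2 µM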)
Chain of Peroxisome proliferator-activated receptor gamma (Homo sapiens) (P37231 whole entry, looked up): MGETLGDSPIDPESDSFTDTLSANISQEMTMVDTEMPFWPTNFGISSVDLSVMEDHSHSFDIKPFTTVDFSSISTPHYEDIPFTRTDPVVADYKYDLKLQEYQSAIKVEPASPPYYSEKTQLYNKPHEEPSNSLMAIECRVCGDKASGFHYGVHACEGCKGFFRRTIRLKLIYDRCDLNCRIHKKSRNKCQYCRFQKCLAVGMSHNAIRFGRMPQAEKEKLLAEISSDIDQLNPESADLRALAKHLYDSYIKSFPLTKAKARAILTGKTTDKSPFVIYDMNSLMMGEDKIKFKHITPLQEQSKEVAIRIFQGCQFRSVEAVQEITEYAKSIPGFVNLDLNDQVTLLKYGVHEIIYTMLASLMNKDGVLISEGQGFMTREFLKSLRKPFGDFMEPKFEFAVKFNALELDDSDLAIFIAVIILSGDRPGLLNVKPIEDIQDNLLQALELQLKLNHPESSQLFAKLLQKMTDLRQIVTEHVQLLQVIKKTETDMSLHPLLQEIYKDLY
Summary of the method: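 Using GeneBLAzer HEK293 cells, response was quantified by CCF4 fluorescence and normalized between basal DMSO (0%) and rosiglitazone 2 uM (100%); curves yielded half-maximal stimulation concentration and efficacy.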

[13] = molecular target: Retinoic acid receptor RXR-alpha (Homo sapiens) (UniProt P19793); assay: qHTS assay for small molecule agonists of retinoid X receptor alpha signaling (AID 588544; calls by dose curve;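 note: 0% = DMSO basal wells and 100% = reference agonist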)
Chain of Retinoic acid receptor RXR-alpha (Homo sapiens) (P19793 whole entry, looked up): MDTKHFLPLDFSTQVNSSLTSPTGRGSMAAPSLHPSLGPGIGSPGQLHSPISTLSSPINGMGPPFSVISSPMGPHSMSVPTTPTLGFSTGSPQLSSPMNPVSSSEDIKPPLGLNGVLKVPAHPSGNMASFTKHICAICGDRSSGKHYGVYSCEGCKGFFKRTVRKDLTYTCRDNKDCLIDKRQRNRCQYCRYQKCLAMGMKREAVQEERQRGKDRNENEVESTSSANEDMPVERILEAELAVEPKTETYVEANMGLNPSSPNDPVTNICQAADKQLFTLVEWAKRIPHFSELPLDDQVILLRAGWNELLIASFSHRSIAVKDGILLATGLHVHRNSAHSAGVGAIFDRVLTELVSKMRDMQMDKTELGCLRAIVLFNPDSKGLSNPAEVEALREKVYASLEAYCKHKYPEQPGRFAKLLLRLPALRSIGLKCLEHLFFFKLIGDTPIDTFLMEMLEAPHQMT

[14] = molecular target: Thyroid hormone receptor beta (Homo sapiens) (UniProt P10828); assay: qHTS assay for small molecule antagonists of thyroid hormone receptor beta signaling (AID 588547; active = well fitted inhibition curve with a large enough effect in the signal ratio, with a control signal flat, not every such curve was filed as active; the % refers to the signal ratio;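 note: cells stimulated with 0.4 nM T3 agonist during compound exposure; series mostly up to about 77 µM; % is set by controls: 0 for no effect and ±100 for the full control effect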); conditions: TR-UAS-bla HEK293, beta-lactamase ratio, antagonist mode, 18 h
Chain of Thyroid hormone receptor beta (Homo sapiens) (P10828 whole entry, looked up): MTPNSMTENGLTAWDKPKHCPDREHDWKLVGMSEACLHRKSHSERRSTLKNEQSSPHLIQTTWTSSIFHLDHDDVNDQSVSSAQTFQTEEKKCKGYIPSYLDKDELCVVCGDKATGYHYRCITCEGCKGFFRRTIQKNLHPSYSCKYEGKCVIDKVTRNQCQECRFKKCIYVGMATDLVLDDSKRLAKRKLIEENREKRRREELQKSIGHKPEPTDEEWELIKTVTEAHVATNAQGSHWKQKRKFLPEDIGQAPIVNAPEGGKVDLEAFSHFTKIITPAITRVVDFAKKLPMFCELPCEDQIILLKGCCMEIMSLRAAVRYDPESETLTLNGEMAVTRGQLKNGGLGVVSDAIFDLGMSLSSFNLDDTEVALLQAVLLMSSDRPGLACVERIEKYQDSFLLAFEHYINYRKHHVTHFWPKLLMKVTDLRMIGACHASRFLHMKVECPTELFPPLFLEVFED
Summary of the method: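 TR-UAS-bla GripTite HEK293 cells in 2% charcoal/dextran FBS medium; compounds 0.59 nM to 92 uM with T3 at 0.4nM final, 18 h at 37 C. Beta-lactamase read by CCF4 fluorescence (460/530 nm); Hill fits gave IC50 and efficacy.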

[15] = qHTS assay for small molecule activators of the p53 signaling pathway (AID 651743; active = well fitted activation curve with a large enough effect in the signal ratio, not every such curve was filed as active; the % refers to the signal ratio; note: series mostly up to about 92 µM; % of control where 0% means no effect); conditions: HCT-116 p53RE-bla, beta-lactamase FRET ratio, 16 h; activation: active compounds read high
Summary of the method: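 Reporter: beta-lactamase driven by p53 response elements, stably integrated in HCT-116 cells. Cells seeded at 4,000/well, 5 h preincubation, compound (DMSO) 16 h at 37 C; B/G FRET substrate 2 h RT; fluorescence intensity read.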

[16] = molecular target: Tumor necrosis factor (Homo sapiens) (UniProt P01375); assay: qHTS assay to identify small molecules that stimulate Tumor Necrosis Factor-alpha (TNF-alpha) secretion (AID 651757; active = well fitted curve in the direction sought with a large enough effect in the signal ratio; the % refers to the signal ratio; note: 0% is about no effect)
Chain of Tumor necrosis factor (Homo sapiens) (P01375 whole entry, looked up): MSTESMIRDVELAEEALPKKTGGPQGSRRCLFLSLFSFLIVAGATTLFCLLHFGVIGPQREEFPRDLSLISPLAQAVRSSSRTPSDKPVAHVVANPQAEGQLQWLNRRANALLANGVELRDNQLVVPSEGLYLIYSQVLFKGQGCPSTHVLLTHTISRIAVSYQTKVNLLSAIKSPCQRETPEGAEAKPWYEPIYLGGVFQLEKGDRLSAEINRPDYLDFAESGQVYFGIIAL
Summary of the method: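 THP-1 cells, 3000/well; compound 17 hrs, 37 C; add cryptate/XL665 anti-TNF-alpha antibody pair; 3 hr RT; TR-FRET (HTRF) read of secreted TNF-alpha. Quantitative HTS format.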

[17] = qHTS assay for environmental chemicals that activate the Aryl hydrocarbon Receptor (AhR) signaling pathway (AID 651777); conditions: 1A2-DRE human hepatoma cells, luciferase, 24 h; activation: active compounds read high; note: % of control where 0% means no effect; nearly all actives have a fitted effect of over 15% in size
Summary of the method: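 Following a 24 hr incubation with test chemicals at 37 C and 5% CO2, 1A2-DRE human hepatoma cells received One-Glo reagent; after 30 min at room temperature, luciferase output reflected CYP1A2 induction via AhR.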

[18] = molecular target: Nuclear receptor ROR-gamma (Homo sapiens) (UniProt P51449); assay: qHTS assay for small molecule antagonists of the retinoid-related orphan receptor gamma (ROR-gamma) signaling pathway (AID 651802);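 note: CHO cells with doxycycline-induced ROR-gamma expression; luciferase reporter luminescence driven by ROR response element; series mostly up to about 92 µM; % is set by controls: 0 for no effect and ±100 for the full control effect; nearly all actives have a fitted effect of over 60% in size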
Chain of Nuclear receptor ROR-gamma (Homo sapiens) (P51449 whole entry, looked up): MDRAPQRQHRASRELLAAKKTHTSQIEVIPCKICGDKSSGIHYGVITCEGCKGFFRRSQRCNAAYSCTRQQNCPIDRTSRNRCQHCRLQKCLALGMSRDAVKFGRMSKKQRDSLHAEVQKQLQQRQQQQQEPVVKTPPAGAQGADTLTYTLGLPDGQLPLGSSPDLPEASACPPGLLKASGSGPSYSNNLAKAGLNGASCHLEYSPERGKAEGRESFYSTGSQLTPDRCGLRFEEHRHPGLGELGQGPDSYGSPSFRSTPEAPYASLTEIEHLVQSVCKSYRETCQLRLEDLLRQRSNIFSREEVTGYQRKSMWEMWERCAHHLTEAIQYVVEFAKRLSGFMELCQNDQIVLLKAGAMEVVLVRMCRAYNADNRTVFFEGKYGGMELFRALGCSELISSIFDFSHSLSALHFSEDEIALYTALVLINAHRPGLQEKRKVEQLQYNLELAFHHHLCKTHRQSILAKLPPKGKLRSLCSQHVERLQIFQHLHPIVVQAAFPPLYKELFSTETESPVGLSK
Summary of the method: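 Luciferase read-out: ONE-Glo luminescence after 30 min at room temperature, following 16hr doxycycline induction at 37C, 5% CO2 of CHO cells with TET-inducible ROR and RORE-LUC reporter; decreased luminescence = reduced reporter activity.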

[19] = qHTS assay for small molecule antagonists of the retinoid-related orphan receptor gamma (ROR-gamma) signaling pathway - cell viability counter screen (AID 720652; active = well fitted curve in the direction sought with a large enough effect in the repeat runs; an effect the other way counts as inactive or inconclusive;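 note: CHO reporter cells with doxycycline-induced ROR-gamma expression; series mostly up to about 92 µM; compound exposure lasted 16 hr before ATP read; % is set by controls: 0 for no effect and ±100 for the full control effect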)
Summary of the method: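 CHO RORE-LUC/TET-ROR line, 1,000 cells/well, 37 C 5% CO2 5 hr; cpd or DMSO + doxycycline induction, 16 hr. CellTiter-Glo, 30 min RT, luminescence = ATP content.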

[20] = molecular target: Nuclear receptor subfamily 1 group I member 2 (Rattus norvegicus) (UniProt Q9R1A7); assay: qHTS assay for small molecule activators of the rat pregnane X receptor (rPXR) signaling pathway (AID 651751; call rule not given here; note: 0% is about no effect); conditions: rPXR reporter cells, luciferase (One-Glo), 24 h
Chain of Nuclear receptor subfamily 1 group I member 2 (Rattus norvegicus) (Q9R1A7 whole entry, looked up): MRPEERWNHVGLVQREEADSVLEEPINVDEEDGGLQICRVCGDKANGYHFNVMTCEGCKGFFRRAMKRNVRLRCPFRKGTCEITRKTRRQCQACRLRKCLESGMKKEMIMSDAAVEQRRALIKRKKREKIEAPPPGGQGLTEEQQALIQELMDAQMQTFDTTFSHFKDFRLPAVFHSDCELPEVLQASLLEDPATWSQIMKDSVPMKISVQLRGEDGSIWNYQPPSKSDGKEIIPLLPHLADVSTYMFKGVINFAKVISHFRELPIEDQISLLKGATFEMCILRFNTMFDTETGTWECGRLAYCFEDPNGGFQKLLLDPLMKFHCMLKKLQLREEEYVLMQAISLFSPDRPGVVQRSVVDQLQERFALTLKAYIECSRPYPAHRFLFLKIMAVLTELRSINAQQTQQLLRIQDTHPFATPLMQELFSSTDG

Cc1cccc(C#N)c1
inactive: Potency [1] | Potency [2] | Potency [3] | Potency [4] | Potency [5] | Potency [6] | Potency [7] | Potency [8] | Potency [9] | activation [10] -3.56% | Potency [11] | outcome [12] | Potency [13] | activity change % (negative = inhibition) [14] 7.42% | activation [15] -3.72% | outcome [16] | activation [17] 2.06% | Potency [18] | Potency [19] | max response [20] -0.906%

O=[N+]([O-])c1cccc2ccccc12
inactive: Potency [1] | Potency [2] | Potency [3] | Potency [4] | Potency [5] | Potency [6] | Potency [7] | Potency [8] | Potency [9] | outcome [12] | Potency [13] | activity change % (negative = inhibition) [14] 7.72% and 4.17% | activation [15] -1.88% and -1.02% | outcome [16] | activation [17] 0.626% and 5.73% | Potency [18] | max response [20] 5.16% and 1.63%

CCOc1ccc(N)cc1
inactive: Potency [1] | Potency [2] | Potency [4] | Potency [5] | Potency [6] | Potency [7] | Potency [8] | Potency [9] | activation [10] 2.46% | Potency [11] | Potency [13] | activity change % (negative = inhibition) [14] -6.64% | activation [15] 1.96% | outcome [16] | activation [17] 1.6% | Potency [18] | Potency [19] | max response [20] 3.36%

C=C(C)C(=O)OCC1CO1 (centres undefined)
inactive: Potency [1] | Potency [2] | Potency [3] | Potency [4] | Potency [5] | Potency [6] | Potency [7] | Potency [8] | Potency [9] | activation [10] -3.77% | Potency [11] | outcome [12] | Potency [13] | activity change % (negative = inhibition) [14] 6.72% | activation [15] -0.637% | outcome [16] | activation [17] 0.578% | Potency [18] | Potency [19] | max response [20] -2.46%

ClC(Cl)(Cl)c1ccccc1
inactive: Potency [1] | Potency [2] | Potency [3] | Potency [4] | Potency [5] | Potency [6] | Potency [7] | Potency [8] | Potency [9] | activation [10] -6.79% and 7.81% | Potency [11] | Potency [13] | activity change % (negative = inhibition) [14] -2.31% and -2.68% | activation [15] -3.47% and -2.04% | outcome [16] | activation [17] -0.334% and -0.126% | Potency [18] | Potency [19] | max response [20] 1.62% and -4.94%
